test: qHTS profiling of inhibitors of Plasmodium falciparum (DD2) proliferation (acoustic dispense); details: P. falciparum Dd2 in erythrocytes, SYBR Green DNA, 72 h; at 49.8 µM (top of the series) unless noted
Description: Plasmodium falciparum is a virulent malarial parasite that kills 1-2 million people worldwide each year. Transmitted by mosquitoes, the sporozoite form of the parasite enters the blood stream to infect hepatocytes, where they become merozoites that infect red blood cells (erythrocytes). Within erythrocytes, merozoites begin a […] cycle of growth and division, after which the parasite is released to infect new red blood cells. Gametocytes, which form within erythrocytes as well, circulate in the bloodstream and are ingested by the mosquito, thereby completing the life cycle. To profile malarial isolates for differential chemical responses and to identify inhibitors of malarial growth, an assay that measures P. falciparum growth and replication within erythrocytes was employed. This assay uses a DNA binding fluorescent dye (SYBR Green) to detect parasite DNA following cell lysis. Because mature erythrocytes lack DNA, only Plasmodium-derived DNA is detected.
The SYBR Green viability assay was adapted from a method described previously (Plouffe et al., 2008). For screening 3 ul culture medium was dispensed into 1536 well black clear bottom plates (Aurora Biotechnologies) using a Multidrop Combi (Thermo Fisher Scientific Inc.), 23 nL of compounds in DMSO were added by an acoustic dispenser (EDC Biosystems), and 5 ul of erythrocytes infected with P. falciparum (0.3% parasitemia, 2.5% hematocrit final concentration) were added. The plates were incubated at 37 C in a humidified incubator in 5% CO2 for 72 h, and 2 ul lysis buffer (20 mM Tris HCl, 10 mM EDTA, 0.16% saponin, 1.6% triton X, 10X SYBR Green I supplied as 10,000X […] by Invitrogen) was added to each well. The plates were mixed for 25 sec with gentle shaking and incubated overnight at room temperature in the dark. The following morning, fluorescence intensity at 485(14) nm excitation and 535(25) nm emission wavelengths was measured on an EnVision (Perkin Elmer) plate reader. Plate reads were normalized relative to the control inhibitor (0.29 uM artemisinin) and vehicle (DMSO) wells present on each plate and then corrected by an algorithm using vehicle-only control plates at the beginning and end of the compound plate stack.

Row | SMILES | parasite growth, lower = inhibition
1 | NC(=NCCCCCCN=C(N)N=C(N)Nc1ccc(Cl)cc1)N=C(N)Nc1ccc(Cl)cc1 | 3.29%
2 | CC1(CN2CCC(n3c(=O)[nH]c4ccccc43)CC2)OCc2ccccc2-n2cccc21 (stereo not given) | 12.6%
3 | O=C(Nc1cn[nH]c1-c1nc2ccc(CN3CCOCC3)cc2[nH]1)NC1CC1 | 0.452%
4 | Cc1cn(-c2cc(NC(=O)c3ccc(C)c(Nc4nccc(-c5cccnc5)n4)c3)cc(C(F)(F)F)c2)cn1 | 7.6%
5 | CSc1cccc(Nc2ncc3cc(-c4c(Cl)cccc4Cl)c(=O)n(C)c3n2)c1 | 3.85%
6 | C[C@H]1[C@@H](OC(=O)CCC(=O)O)O[C@@H]2O[C@@]3(C)CC[C@@H]4[C@H](C)CC[C@@H]1[C@@]24OO3 | -0.775%
7 | Cc1cnc(Nc2ccc(CN3CCOCC3)cc2)nc1Nc1cccc(S(=O)(=O)NC(C)(C)C)c1 | 0.192%
8 | COc1ccc(-c2cc3c(C)nc(N)nc3n(C3CCC(OCCO)CC3)c2=O)cn1 (stereo not given) | -0.346%
9 | CCC(C=C[C@@H]1OC(=O)C=C[C@H]1C)=C[C@H](C)CC=CC(C)=C[C@@H](C)C(=O)[C@@H](C)[C@H](O)[C@@H](C)CC(C)=CC(=O)O | 97.6% [at 1.88 µM]
10 | COC(=O)[C@]12CCC(C)(C)C[C@@H]1[C@@H]1C(=O)C=C3[C@@]4(C)C=C(C#N)C(=O)C(C)(C)[C@@H]4CC[C@@]3(C)[C@]1(C)CC2 | 23.1%
11 | CC[C@H]1OC(=O)[C@H](C)[C@@H](O[C@H]2C[C@@](C)(OC)[C@@H](O)[C@H](C)O2)[C@H](C)[C@@H](O[C@@H]2O[C@H](C)C[C@H](N(C)C)[C@@H]2O)[C@](C)(O)C[C@@H](C)CN(C)[C@H](C)[C@@H](O)[C@]1(C)O | 9.84%
12 | CCS(=O)(=O)Nc1ccc2[nH]c(O)c(C(=Nc3ccc(CN4CCCCC4)cc3)c3ccccc3)c2c1 | -0.594%
13 | CN(C(=O)OC(C)(C)C)[C@@H](Cc1ccc(O[S+](=O)([O-])c2cccc3cnccc23)cc1)C(=O)N1CCN(C(=O)OCc2ccccc2)CC1 | -0.325%
14 | c1cncc(CN2CCC(n3ncc4c(N5CCOCC5)nc(-c5ccc6[nH]ccc6c5)nc43)CC2)c1 | 0.462%
15 | CN[C@@H](C)C(=O)N[C@H]1CCCC[C@H]2CC[C@@H](C(=O)N[C@@H](c3ccccc3)c3cn(CCCCc4ccc(CCCCn5cc([C@@H](NC(=O)[C@@H]6CC[C@@H]7CCCC[C@H](NC(=O)[C@H](C)NC)C(=O)N76)c6ccccc6)nn5)cc4)nn3)N2C1=O | 0.728%
16 | FC(F)c1nc2ccccc2n1-c1nc(N2CCOCC2)nc(N2CCOCC2)n1 | 0.937%
17 | CN([C@@H](Cc1ccc(OS(=O)(=O)c2cccc3cnccc23)cc1)C(=O)N1CCN(c2ccccc2)CC1)S(=O)(=O)c1cccc2cnccc12 | 0.489%
18 | COc1ccc(-c2ccc3ncc4c(c3c2)n(-c2ccc(N3CCNCC3)c(C(F)(F)F)c2)c(=O)n4C)cn1 | 2.81%
19 | O=C1C(=O)c2ccccc2C(O)=C1C1CCC(c2ccc(Cl)cc2)CC1 (stereo not given) | 3.04%
20 | Cc1nc2cnc3ccc(C#Cc4cccnc4)cc3c2n1-c1ccc(C(C)(C)C#N)cc1 | 0.532%

Row | SMILES | parasite growth, lower = inhibition
21 | COc1ncnc(NS(=O)(=O)c2ccc(N)cc2)c1OC | 114%
22 | Cc1nc2c(C#N)cccc2n1-c1ccc(C(=O)NC2CC2)s1 | 2.19%
23 | Nc1cccc(-c2csc(NC(=O)CCCCCCC(=O)NO)n2)c1 | -0.461%
24 | COc1cc(C)c2c(Oc3cccc(C(F)(F)F)c3)c(OC)cc(NCCCC(C)N)c2n1 (stereo not given) | -0.465%
25 | O=C1NC(=O)C(=Cc2ccc3nccc(-c4ccncc4)c3c2)S1 | 0.455%
26 | Cn1c2ccccc2c2c3c(c4c5ccccc5n(CCC#N)c4c21)CNC3=O | 70.2%
27 | C[C@@H]1CCC2[C@@H](C)[C@@H](O)O[C@@H]3O[C@@]4(C)CC[C@@H]1[C@@]23OO4 (stereo not given in full) | -0.395%
28 | C=CCNC1=C2C[C@@H](C)C[C@H](OC)[C@@H](O)[C@@H](C)C=C(C)[C@H](OC(N)=O)[C@@H](OC)C=CC=C(C)C(=O)NC(=CC1=O)C2=O | 0.49%
29 | O=C(Nc1ccc([N+](=O)[O-])cc1Cl)c1cc(Cl)ccc1O | 87.9%
30 | CCCCN(CCCC)CCC(O)c1cc2c(Cl)cc(Cl)cc2c2cc(C(F)(F)F)ccc12 (stereo not given) | -0.281% [at 23.2 µM]
31 | CCNC(=O)c1noc(-c2cc(C(C)C)c(O)cc2O)c1-c1ccc(CN2CCOCC2)cc1 | 112%
32 | CC(C)Oc1cc(Nc2nc(N[C@@H](C)c3ccc(F)cn3)ncc2Cl)[nH]n1 | 3.28%
33 | CC[C@H]1OC(=O)[C@H](C)C(=O)[C@H](C)[C@@H](O[C@H]2O[C@H](C)C[C@H](N(C)C)[C@@H]2O)[C@](C)(OC)C[C@@H](C)C(=O)[C@H](C)[C@H]2N(CCCCn3cnc(-c4cccnc4)c3)C(=O)O[C@]12C | 4.52%
34 | COc1cc2c(Oc3ccc(NC(=O)C4(C(=O)Nc5ccc(F)cc5)CC4)cc3F)ccnc2cc1OCCCN1CCOCC1 | 0.0003%
35 | COc1ccc(-c2nc(N3CCOCC3)c3sc(CN(C)c4ncc(C(=O)NO)cn4)cc3n2)cn1 | 0.651%
36 | COc1ccc2cc3[n+](cc2c1OC)CCc1cc2c(cc1-3)OCO2 | -0.889%
37 | C[C@H](Cn1cnc2c(N)ncnc21)OCP(=O)(O)O | 98%
38 | CC[C@@]1(O)C[C@H](O[C@H]2C[C@H](N(C)C)[C@H](O[C@H]3C[C@H](O)[C@H](O[C@H]4CCC(=O)[C@H](C)O4)[C@H](C)O3)[C@H](C)O2)c2c(cc3c(c2O)C(=O)c2c(O)cccc2C3=O)[C@@H]1C(=O)OC | -1.21%
39 | NC1CCC(Nc2nc(Nc3ccc(C(=O)N4CCCCC4)cc3)c3ncn(-c4cccc(F)c4)c3n2)CC1 (stereo not given) | -0.359%
40 | CCOC(=O)[C@H](CCc1ccccc1)N[C@H]1CS[C@H](c2cccs2)CN(CC(=O)O)C1=O | 61.3%

— PubChem BioAssay AID743365 (National Center for Advancing Translational Sciences (NCATS), 2014)
